Hits are enriched below; roughly 19% of the tested compounds scored in any of these assays.
MCF10A rereplic = A quantitative high throughput screen for small molecules that induce DNA re-replication in MCF 10a normal breast cells; MCF 10A DNA re-replication, Hoechst nuclear intensity, 48 h; Potency, µM (titrated, usually from 46.1 µM), without a hit: top-dose activity, positive = re-replication, hits mostly activators; 350,000 compounds, 2.9% hits; AID 624296, 2012; also: potency is read from the fitted curve at half-maximal effect; % of control where 0% means no effect; nearly all actives have a fitted effect of over 50% in size
TDP1 cell noCPT = qHTS for Inhibitors of human tyrosyl-DNA phosphodiesterase 1 (TDP1): qHTS in cells in absence of CPT; DT40 Tdp1-/- hTDP1 cells, no CPT, ATP luminescence, 48 h; Potency, µM (doses to about 46.2 µM), without a hit: at the highest dose activity change, negative = growth inhibition, hits mostly inhibitors; 420,000 compounds, 15% hits; AID 686978, 2013; also: potency is read from the fitted curve at half-maximal effect; % is scaled to controls: 0 for no effect and ±100 for the full control effect; nearly all actives have a fitted effect of over 55% in size
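Readout: luminescence from CellTiter-Glo after 30 min in the dark at RT. Cells: DT40 Tdp1-/- with stable hTDP1, 400/well. Exposure: compounds alone, ≥48 hr, 37 °C.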
SW480 rerep = A quantitative high throughput screen for small molecules that induce DNA re-replication in SW480 colon adenocarcinoma cells | SW480 DNA re-replication, Hoechst DNA content imaging, 48 h | Potency, µM (titrated, usually from 46.1 µM), for the others: top-dose re-replication activation, usual class: activators | 340,000 compounds, 1.8% hits | AID 624297, 2012; also: potency is read from the fitted curve at half-maximal effect; % of control where 0% means no effect; nearly all actives have a fitted effect of over 55% in size
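Cells (250 per well) received 23 nL compound or DMSO by pin tool and were kept 48 hr at 37 C, 5% CO2. Nuclei were then stained with Hoechst for 40 min and scanned for DNA content.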
TDP1 cell CPT = qHTS for Inhibitors of human tyrosyl-DNA phosphodiesterase 1 (TDP1): qHTS in cells in presence of CPT; Potency, µM (titrated, usually from 46.2 µM), for the others: at the highest dose activity change, negative = growth inhibition, most hits filed as inhibitors; 420,000 compounds, 12% hits; chicken DT40 Tdp1-/-;hTDP1 cells + 20 nM CPT, ATP luminescence, 48 h; also: potency is read from the fitted curve at half-maximal effect; % is scaled to controls: 0 for no effect and ±100 for the full control effect; nearly all actives have a fitted effect of over 55% in size
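Chicken DT40 Tdp1-/- cells complemented with human TDP1, 400 cells/well, exposed to compounds plus 20 nM camptothecin for at least 48 h at 37 C; viability read as ATP content by CellTiter-Glo luminescence.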
BCR signal inh = qHTS Assay to Find Inhibitors of Chronic Active B-Cell Receptor Signaling | Potency, µM (series often up to 46.1 µM), for inactives: at the top dose activity change, negative = inhibition, hits mostly inhibitors | ABC-DLBCL IkBa-CBG/CBR reporter, luminescence ratio, 4 h | 340,000 compounds, 0.05% hits; active = well fitted inhibition curve with a large enough effect in the signal ratio, with a control signal flat, not every such curve was filed as active; inconclusive = small, poorly fitted or top-dose-only effect, or effect the other way, or a change in a side signal; the % refers to the signal ratio;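 also: potency is read from the fitted curve at half-maximal effect; plate controls were basal doxycycline-induced cells for no effect and cells given 10 µM MG132 for full effect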
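Concentration-response series (up to 46 uM) were applied to TMD8 dual-reporter cells for 4 h at 37C with doxycycline. Green/red ratio, after filter-overlap correction, defined %Activity; red signal alone was normalised to basal cells and zero luminescence.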
IL1B secr inh = qHTS for Inhibitors of Inflammasome Signaling: IL-1-beta AlphaLISA Primary Screen | THP-1 LPS/ATP IL-1B secretion, AlphaLISA, 16 h; active compounds read low | activity change, % at 57.5 µM | 360,000 compounds, 4.7% hits | AID 743279, 2014; in the data active = activity change below about -50%; inconclusive = mostly about -30% to -49%; also: % is scaled to controls: 0 for no effect and ±100 for the full control effect
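THP-1 cells pretreated 1 hr with compounds (up to 57.5 uM final), then stimulated with LPS (250 ng/mL final) plus ATP (1.25 mM final); secreted IL-1B measured by AlphaLISA after 16 hr, decreased signal indicating inhibition.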
* = called active by the depositor; ? = inconclusive; . = not tested or not shown; ! = not active in a repeat. Unless noted, calls follow the shape of the dose curve; as a rule, active = well fitted curve in the direction sought with a large enough effect; inconclusive = small, poorly fitted or top-dose-only effect, or another doubt; inactive = no such curve, though single readings can be large; an effect the other way counts as inactive or inconclusive.

SMILES	MCF10A rereplic	TDP1 cell noCPT	SW480 rerep	TDP1 cell CPT	BCR signal inh	IL1B secr inh
CCCC1=Nc2cc(C(=O)NCCCN(CC)CC)ccc2Sc2ccccc21	.	29µM*	.	?	.	.
O=C1CCC2(O)C3Cc4ccc(O)c5c4C2(CCN3Cc2ccoc2)C1O5 (configuration not stated)	.	-20%	.	-11%	.	0
Clc1ccc(N2CC2c2ccncc2)cc1 (configuration not stated)	1%	?	-8%	?	1%	-14
S=c1[nH]nc(-c2cc(-c3ccccc3)n[nH]2)n1/N=C/C(Br)=C/c1ccccc1	3.3µM*	2.6µM*	?	2.9µM*	?	-99*
O=c1[nH]c2ccccc2n1C1CCN(C(c2nnnn2C2CCCCC2)C2CC2)CC1 (configuration not stated)	.	15µM*	.	?	.	-21
O=C(Oc1ccccc1)N1CCC2(CCCN(C(c3ccccc3)c3ccccc3)C2)CC1	.	-13%	.	10%	.	.
CC1(CCl)CN1S(=O)(=O)c1ccccc1 (configuration not stated)	21%	?	?	18µM*	-11%	-28
O=C(Nc1ccccc1)N1CCC2(CC1)CCN(C(=O)Oc1ccccc1)CC2	.	?	.	-20%	.	.
CCOC(=O)c1c(C)n(CC(O)CN2CCOCC2)c2cc(Br)c(OC)cc12 (configuration not stated)	4%	?	-1%	15%	4%	-24
COc1ccc(C(=O)Cn2c(NCCO)nc3ccccc32)cc1	-3%	?	5%	16µM*	-1%	-22
NC(Cc1ccc(C(F)(F)F)cc1)c1csc(Nc2nncc3ccccc23)n1 (configuration not stated)	.	21µM*	.	13µM*	.	-67*
CC1CCC(NC(=O)CN2CCN(S(=O)(=O)c3ccc(Br)s3)CC2)CC1 (configuration not stated)	.	16µM*	.	16µM*	.	-4
C=C1C(=O)O[C@@H]2C[C@@H](C)[C@@H]3C4OC4C(=O)[C@@]3(C)[C@@H](O)[C@H]12 (some centres not stated)	?	0.52µM*	?	1µM*	?	-113*
Cc1ccc2nc(NC(=O)c3cccn(Cc4ccc(Cl)cc4)c3=O)sc2c1	.	2%	.	-3%	.	.
Cc1ccc(-[n+]2c(Cc3nn(-c4ccccc4)c(C)[n+]3-c3ccc(C)cc3)nn(-c3ccccc3)c2C)cc1	.	5%	.	-10%	.	-5
CC(C)Cc1nc(N2CCNCC2)c(C#N)c2c1CCC2	-7%	18µM*	-31%	?	-4%	-18
COc1ccc(C(=O)OC2CC3CCC(C2)[N+]3(C)[O-])cc1OC (configuration not stated)	5%	12%	-14%	-1%	1%	14
CC(=O)Nc1nc(C)c(-c2csc(Nc3ccccn3)n2)s1	?	13µM*	1%	10µM*	?	-79*!
CCOC(=O)[C@]12Cc3ccc(C)cc3[C@H]1N(C1CCCCC1)C(=O)c1ccccc12	.	2.3µM*	.	2.6µM*	.	-118*
COc1cc(C(=O)Nc2ccc(N(C)C)cc2)c([N+](=O)[O-])cc1OC	?	-2%	17%	2%	?	0
CCCCN1C(=O)C(=O)NC[C@@H]1C(C)CC (some centres not stated)	-2%	0%	-30%	-6%	?	9
Cc1ccc(-n2c(/C=C/c3ccccn3)nc3ccccc3c2=O)cc1	?	?	-5%	?	-7%	-19
CC(C)(C)OC(=O)NCc1ccc(CNC(=O)c2[nH]cnc2C(=O)Nc2ccccc2F)cc1	.	7.3µM*	.	13µM*	.	-7
